Data: PubChem BioAssay

The molecules below were run on XIP peptide (Xip251-270) (assay: small-molecule binders of XIP peptide, primary screen, biochemical, small-molecule microarray, fluorescence 635/667 nm, 0.5 µg/mL protein (AID 1183)). Conditions: small-molecule microarray binding, fluorescence 635 nm; higher = more signal.
Molecule `CCCCC#C[C@@H]1C=C[C@H](Oc2cc(OC)c(OC)c(OC)c2)[C@@H](COC(=O)OCC)O1` has a composite z-score of 0.355.
With `C=COC[C@@H]1CN2[C@@H](CC[C@@H](C)[C@@H]2c2ccc(Br)cc2)C(=O)O1` the composite z-score was 0.103.
For `CCN1C(=O)[C@H]2[C@H]3[C@H](O)[C@H](O)CC(=NOCC(C)C)[C@@H]3CC[C@H]2C1=O`, the composite z-score was 0.645.
`COC(=O)CC=C[C@@H](C)[C@@H](C=NOCC[C@@H]1C=C[C@H](OC(C)=O)[C@@H](COC(C)=O)O1)OC` was tested, and the composite z-score was 0.239.
For `Cc1ccc(S(=O)(=O)NC(CCc2ccccc2)CC(=O)C(C)(C)C)cc1` (stereo unspecified), the composite z-score was -0.113.
`CC(CCN1CCc2nc(-c3ccccc3)c(-c3ccccc3)cc2C1)=NOC[C@@H](O)COCc1ccco1` gave a composite z-score of 0.54.
`O=C1[C@H]2[C@H]3[C@H](O)[C@H](O)CC(=NOC[C@@H](O)COCc4ccco4)[C@@H]3CC[C@H]2C(=O)N1C[C@@H]1CCCO1` was tested, and the composite z-score was 0.791.
For `COc1ccc(O[C@H]2C=C[C@@H](c3ccccc3)O[C@@H]2CON=CC[C@@H]2C=C[C@H](OC(C)=O)[C@@H](COC(C)=O)O2)cc1`, the composite z-score was -0.104.
Molecule `CCOC(=O)[C@H](Cc1ccccc1)NC(=O)CCC1CC(OC(=O)NCCc2ccc(F)cc2)CC2(CCCC(COC(=O)NCCc3ccc(Cl)cc3)O2)O1` (stereo partly specified) has a composite z-score of 0.348.
`CCN1C(=O)[C@H]2[C@H]3[C@H](O)[C@H](O)CC(=NO[C@@H](C)c4cn([C@H](CO)Cc5ccccc5)nn4)[C@@H]3CC[C@H]2C1=O` was tested, and the composite z-score was 0.814.
Molecule `COc1ccc(COC(=O)NN=C2C[C@@H](O)[C@@H](O)[C@@H]3[C@@H]4C(=O)N(C5CCCCC5)C(=O)[C@@H]4CC[C@H]23)cc1` has a composite z-score of -1.02.
`O=C1C=C[C@@H](O)[C@@H]2[C@@H]3C(=O)N(C[C@@H]4CCCO4)C(=O)[C@@H]3CC[C@@H]12` gave a composite z-score of 0.119.
Molecule `CCOC(=O)[C@H](CC(C)C)NC(=O)CCC1CC(OC(=O)NCc2ccc3c(c2)OCO3)CC2(CCCC(COC(=O)NCc3cccc(C(F)(F)F)c3)O2)O1` (stereo partly specified) has a composite z-score of 0.348.
Molecule `CCOC(=O)[C@H](Cc1ccccc1)NC(=O)CCC1CC(OC(=O)NCc2cccc3ccccc23)CC2(CCCC(COC(=O)NCc3ccccc3)O2)O1` (stereo partly specified) has a composite z-score of 0.355.
For `CCOC(=O)NN=C1C[C@@H](O)[C@@H](O)[C@@H]2[C@@H]3C(=O)N(C(C)(C)C)C(=O)[C@@H]3CC[C@H]12`, the composite z-score was 0.29.
Molecule `CCOC(=O)[C@H](Cc1ccccc1)NC(=O)CCC1CC(OC(=O)NCCc2ccc(F)cc2)CC2(CCCC(COC(=O)NCCOC)O2)O1` (stereo partly specified) has a composite z-score of 0.0681.
For `C#CCCCON=C1C[C@@H](O)[C@@H](O)[C@@H]2[C@@H]3C(=O)N(c4cccc(Oc5ccccc5)c4)C(=O)[C@@H]3CC[C@H]12`, the composite z-score was 0.507.
`CC(C)=CCCC(C)=CCON=C1C[C@@H](O)[C@@H](O)[C@@H]2[C@@H]3C(=O)N(C4CCCCC4)C(=O)[C@@H]3CC[C@@H]12` gave a composite z-score of 0.426.
`COC(=O)[C@@H]1CC[C@H](C)[C@@H](c2ccc(C)cc2)N1C(=O)c1ccc(C=NO[C@H](C)c2cn([C@@H]3COC[C@H]3O)nn2)cc1` was tested, and the composite z-score was 0.78.
For `COC(=O)[C@H](C)NC(=O)CCC1CC(OC(=O)NCCc2ccc(F)cc2)CC2(CCCC(COC(=O)NCCC(C)C)O2)O1` (stereo partly specified), the composite z-score was 0.74.
`CCCNC(=O)OC[C@H]1O[C@H](c2ccccc2)C=C[C@@H]1Oc1ccc(OC)cc1` gave a composite z-score of 0.631.
Molecule `COCOc1ccc(Br)cc1C(=O)[C@@H]1O[C@H]1c1cccc(OC)c1` has a composite z-score of 0.106.
Molecule `COc1ccc(O[C@@H]2[C@H](O)CO[C@H]2C=Cc2ccccc2)cc1` has a composite z-score of -0.0143.
`CC(=O)OC[C@H]1O[C@H](CC=NO[C@H](C)c2cn([C@H](CO)Cc3ccccc3)nn2)C=C[C@@H]1OC(C)=O` gave a composite z-score of 0.289.
Work on `CCOC(=O)[C@H](CC(C)C)NC(=O)CCC1CC(OC(=O)NCc2cccc3ccccc23)CC2(CCCC(COC(=O)NCCOc3ccccc3)O2)O1` (stereo partly specified) yielded a composite z-score of 0.471.
Work on `C#CCCCON=C1C[C@@H](O)[C@@H](O)[C@@H]2[C@@H]3C(=O)N(c4ccc(F)cc4F)C(=O)[C@@H]3CC[C@H]12` yielded a composite z-score of 0.683.
With `CCO[C@H](c1cc(OC)cc([N+](=O)[O-])c1OC)[C@H](C)C=CCC(=O)OC` the composite z-score was 0.325.
`C[C@@H]1CC[C@H]2C(=O)O[C@@H](COc3ccc(C(C)(C)C)cc3)CN2[C@@H]1c1ccc(Br)cc1` was tested, and the composite z-score was 0.0087.
Work on `C=CC[C@@H]1C=C[C@H](ON=C2[C@H]3CCn4c(=O)n(-c5ccccc5)c(=O)n4[C@H]3[C@H](O)[C@@H]3O[C@H]23)[C@@H](CO)O1` yielded a composite z-score of 0.287.
With `COC(=O)CC=C[C@@H](C)[C@@H]1C=C[C@H](O)[C@@H](CO)O1` the composite z-score was -0.518.
For `C#CCCCON=C1C[C@@H](O)[C@@H](O)[C@@H]2[C@@H]3C(=O)N(CC)C(=O)[C@@H]3CC[C@@H]12`, the composite z-score was 0.555.
In the case of `COc1cccc([C@H]2Oc3ccc(OC)cc3C(=NO[C@@H]3O[C@H](COC(C)=O)[C@@H](OC(C)=O)[C@H](OC(C)=O)[C@H]3OC(C)=O)[C@@H]2O)c1`, the composite z-score is reported as -0.172.
With `COc1ccc(O[C@H]2C=C[C@@H](c3ccccc3)O[C@@H]2CON=C(C)CCN2CCc3nc(-c4ccccc4)c(-c4ccccc4)cc3C2)cc1` the composite z-score was 0.445.
Work on `C[C@@H]1NC(=O)[C@@H](C)COC(=O)[C@H](C)NC(=O)[C@@H](C)COC1=O` yielded a composite z-score of 0.158.
`Cn1c(=O)n2n(c1=O)[C@H]1[C@H](O)[C@@H]3O[C@@H]3C(=NOCc3ccccc3)[C@H]1CC2` showed a composite z-score of 0.382.
With `C[C@@H](ON=C1[C@H]2CCn3c(=O)n(-c4ccccc4)c(=O)n3[C@H]2[C@H](O)[C@@H]2O[C@H]12)c1cn([C@@H]2COC[C@H]2O)nn1` the composite z-score was 0.324.
